Assay results published in PubChem BioAssay (NCI).
Compounds without any hit were thinned out: in the full panel of roughly 79,000, 15% have a hit. Values without a mark were called inactive. The source made the active and inactive calls. No stated cut-off is given here; in the data, active means growth inhibition above about 70%; inactive means the rest. Where a SMILES comes first, the peptide text is derived from it. The star is where a group is joined. Myristoyl = CCCCCCCCCCCCCC(=O)*

Experiment: NCI Yeast Anticancer Drug Screen. Data for the mec2-1 strain (AID 157)
Conditions: S. cerevisiae mec2-1 strain, at 50.0 µM, hits give high values
Outline: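 Growth inhibition is read against vehicle-treated controls after compound exposure of the mec2-1 yeast strain, which is defective in DNA damage repair or cell cycle control.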

| Compound | growth inhibition |
| --- | --- |
| COc1ccc(-c2cc(O)cc(C)c2N)c(OC)c1OC | 14.6% |
| CCCOc1ncnc2nc[nH]c12 | -6.05% |
| CCCCCCCCCCCCCC(=O)NCC(=O)NC(CO)C(=O)NC(CO)C(=O)NC(CCCCN)C(=O)NC(CO)C(=O)NC(CCCCN)C(=O)N1CCCC1C(=O)NC(CCCCN)C(=O)NC(CC(=O)O)C(N)=O (stereo not given) (Myristoyl-GSSKSKPKD-NH2; configuration not given here) | -2.55% |
| CS(=O)(=O)Nc1ccc(C(=O)CCN2CCCCCC2)cc1 | 8.9% |
| CC(C)(C)[C@@H]1NC(=O)CN1C(=O)OCc1ccccc1 | -35.2% |
| CC(C)(C)c1ccc(C(O)(c2ccc(C(C)(C)C)cc2)c2ccc(C(C)(C)C)cc2)cc1 | -3.85% |
| Clc1cccc(-c2nc3cccc4c3n2Cc2ncccc2-4)c1 | -37% |
| CC(=N\N=C(N)N)/C(N=Nc1ccc(S(N)(=O)=O)cc1)=N\N=C(N)N | 5.55% |
| O=C(O)c1ccccn1 | -3% |
| O=C1C=C(Nc2ccc(Cl)cc2Cl)c2ccccc2C1=O | 17.7% |
| CC(O)/C=C/C(CCC(C)CO)C(C)C (stereo not given) | -27.6% |
| Cc1ccc(S(=O)(=O)OCC2CC=CCC2COC(=O)c2ccc([N+](=O)[O-])cc2)cc1 (stereo not given) | -5.55% |
| C1=CC(c2ccccc2)=C(c2ccccc2)C(c2ccccc2)C(c2ccccc2)=C1 (stereo not given) | 1.95% |
| COc1ccc(-c2cc(N)c3c(c2O)C(=O)c2c(N)ccc(O)c2C3=O)cc1 | 4.75% |
| NC(=O)c1cc(OCc2ccccc2)nc2nc(Cl)nc(N)c12 | 14.6% |
| O=c1cc(-c2ccccc2)c2ccccc2[nH]1 | -6.8% |
| CCC(/C=C/c1ccccc1)=N\NC(=O)c1ccc(Cl)cc1 | 5.5% |
| CC(C)C1OC2(C)OC(=N)C1(C#N)C(C#N)(C#N)C2C (stereo not given) | 2.2% |
| O=[N+]([O-])c1ccc(-c2noc(-c3ccccc3)c2C2=NCCN2)cc1 | -6% |
| O=c1[nH]nc(Cc2ccccc2)n1/N=C/c1cccnc1 | 30.9% |

| Compound | growth inhibition |
| --- | --- |
| COc1ccc(NC2=CC(=O)c3ccccc3C2=O)cc1 | 5.55% |
| CSc1ccc(NC(=O)c2ccc([N+](=O)[O-])cc2)cc1 | 5.6% |
| CCCCCCCCCCCCCCCCCC(=O)OCC(CO)OC(=O)CCCCCCCCCCCCCCCCC (stereo not given) | -9.65% |
| CC1=CCCC(C)(C)C1/C=C/C(=O)O (stereo not given) | -7.35% |
| O=C(/C=N/O)Nc1cccc(Cl)c1I | -5.2% |
| CCC(CCN(C)C)(OC(C)=O)c1ccccc1 (stereo not given) | -0.55% |
| CC(=O)OCC1OC(c2ccccc2)C/C(=N/O)C1OC(C)=O (stereo not given) | 98.5% (active) |
| CCCS(=O)(=O)CCC(=O)c1ccccc1 | -7.9% |
| CCC(CC)COC(=O)c1ccccc1C(=O)OCC(CC)CC | -33.3% |
| O=C1C2=C(c3ccccc31)C(c1ccccc1Cl)N1C(=O)CCSC1=N2 (stereo not given) | 0.4% |
| Cc1ccc(-c2cc(-c3cc(-c4ccc(C)cc4)nc(N)n3)nc(N)n2)cc1 | -13.4% |
| Cc1cc(Cc2ccc3c(c2)OCO3)ccc1OCC(=O)O | 18.3% |
| COc1cc(C2C(C(=O)Nc3ccccc3C)=C(C)NC(C)=C2C(=O)Nc2ccccc2C)ccc1O | -8.45% |
| CC(=O)OC/C=C(\C)CC(/C=C(C)/C=C/C1=C(C)CCCC1(C)C)S(=O)(=O)c1ccccc1 (stereo not given) | 9.4% |
| COc1cc2c(c(O)c1C)C(=O)CC(c1ccccc1)O2 (stereo not given) | -46.3% |
| c1ccc(C(c2cccc3c2ccc2ccccc23)C(c2ccccc2)c2cccc3c2ccc2ccccc23)cc1 (stereo not given) | -9.6% |
| COc1c2ccoc2cc2oc(=O)ccc12 | -7.1% |
| O=C(O)c1ccc(O)c(C(=O)O)c1 | 11% |
| CS(=O)(=O)Oc1ccccc1OS(C)(=O)=O | 8.85% |
| c1ccc2c(c1)Cc1ccc3ccccc3c1-2 | 28.7% |

Experiment: NCI Yeast Anticancer Drug Screen. Data for the sgs1 mgt1 strain (AID 161);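 further: 0% = growth of cultures given vehicle only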
Conditions: S. cerevisiae sgs1 mgt1 strain, at 50.0 µM, hits give high values
Outline: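 Growth of a repair-deficient yeast mutant was monitored after compound treatment and expressed as inhibition relative to vehicle-treated cultures.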

| Compound | growth inhibition |
| --- | --- |
| COc1ccc(-c2cc(O)cc(C)c2N)c(OC)c1OC | 17.4% |
| CCCOc1ncnc2nc[nH]c12 | 1.55% |
| CCCCCCCCCCCCCC(=O)NCC(=O)NC(CO)C(=O)NC(CO)C(=O)NC(CCCCN)C(=O)NC(CO)C(=O)NC(CCCCN)C(=O)N1CCCC1C(=O)NC(CCCCN)C(=O)NC(CC(=O)O)C(N)=O (stereo not given) (Myristoyl-GSSKSKPKD-NH2; configuration not given here) | -3.9% |
| CS(=O)(=O)Nc1ccc(C(=O)CCN2CCCCCC2)cc1 | -28.9% |
| CC(C)(C)[C@@H]1NC(=O)CN1C(=O)OCc1ccccc1 | -51.9% |
| CC(C)(C)c1ccc(C(O)(c2ccc(C(C)(C)C)cc2)c2ccc(C(C)(C)C)cc2)cc1 | -22.2% |
| Clc1cccc(-c2nc3cccc4c3n2Cc2ncccc2-4)c1 | -42.5% |
| CC(=N\N=C(N)N)/C(N=Nc1ccc(S(N)(=O)=O)cc1)=N\N=C(N)N | 19.4% |
| O=C(O)c1ccccn1 | 33.8% |
| O=C1C=C(Nc2ccc(Cl)cc2Cl)c2ccccc2C1=O | 17.2% |
| CC(O)/C=C/C(CCC(C)CO)C(C)C (stereo not given) | -26% |
| Cc1ccc(S(=O)(=O)OCC2CC=CCC2COC(=O)c2ccc([N+](=O)[O-])cc2)cc1 (stereo not given) | 12.1% |
| C1=CC(c2ccccc2)=C(c2ccccc2)C(c2ccccc2)C(c2ccccc2)=C1 (stereo not given) | 13.2% |
| COc1ccc(-c2cc(N)c3c(c2O)C(=O)c2c(N)ccc(O)c2C3=O)cc1 | 4.75% |
| NC(=O)c1cc(OCc2ccccc2)nc2nc(Cl)nc(N)c12 | 3.35% |
| O=c1cc(-c2ccccc2)c2ccccc2[nH]1 | -12.5% |
| CCC(/C=C/c1ccccc1)=N\NC(=O)c1ccc(Cl)cc1 | 7.5% |
| CC(C)C1OC2(C)OC(=N)C1(C#N)C(C#N)(C#N)C2C (stereo not given) | -18.5% |
| O=[N+]([O-])c1ccc(-c2noc(-c3ccccc3)c2C2=NCCN2)cc1 | 5.25% |
| O=c1[nH]nc(Cc2ccccc2)n1/N=C/c1cccnc1 | 37% |

| Compound | growth inhibition |
| --- | --- |
| COc1ccc(NC2=CC(=O)c3ccccc3C2=O)cc1 | 4.1% |
| CSc1ccc(NC(=O)c2ccc([N+](=O)[O-])cc2)cc1 | 10.3% |
| CCCCCCCCCCCCCCCCCC(=O)OCC(CO)OC(=O)CCCCCCCCCCCCCCCCC (stereo not given) | 7.3% |
| CC1=CCCC(C)(C)C1/C=C/C(=O)O (stereo not given) | -8.75% |
| O=C(/C=N/O)Nc1cccc(Cl)c1I | 30.1% |
| CCC(CCN(C)C)(OC(C)=O)c1ccccc1 (stereo not given) | -3% |
| CC(=O)OCC1OC(c2ccccc2)C/C(=N/O)C1OC(C)=O (stereo not given) | 97.8% (active) |
| CCCS(=O)(=O)CCC(=O)c1ccccc1 | -9% |
| CCC(CC)COC(=O)c1ccccc1C(=O)OCC(CC)CC | -0.35% |
| O=C1C2=C(c3ccccc31)C(c1ccccc1Cl)N1C(=O)CCSC1=N2 (stereo not given) | 13.9% |
| Cc1ccc(-c2cc(-c3cc(-c4ccc(C)cc4)nc(N)n3)nc(N)n2)cc1 | -20.1% |
| Cc1cc(Cc2ccc3c(c2)OCO3)ccc1OCC(=O)O | 15.6% |
| COc1cc(C2C(C(=O)Nc3ccccc3C)=C(C)NC(C)=C2C(=O)Nc2ccccc2C)ccc1O | -16.6% |
| CC(=O)OC/C=C(\C)CC(/C=C(C)/C=C/C1=C(C)CCCC1(C)C)S(=O)(=O)c1ccccc1 (stereo not given) | -6.15% |
| COc1cc2c(c(O)c1C)C(=O)CC(c1ccccc1)O2 (stereo not given) | 16% |
| c1ccc(C(c2cccc3c2ccc2ccccc23)C(c2ccccc2)c2cccc3c2ccc2ccccc23)cc1 (stereo not given) | -33.3% |
| COc1c2ccoc2cc2oc(=O)ccc12 | 12.8% |
| O=C(O)c1ccc(O)c(C(=O)O)c1 | 20.6% |
| CS(=O)(=O)Oc1ccccc1OS(C)(=O)=O | -14.3% |
| c1ccc2c(c1)Cc1ccc3ccccc3c1-2 | 34.4% |
